This is part of a sample that, as a whole, favours compounds with a hit. Of some 79,000 tested, about 15% had one in any assay. Calls of active or inactive are those of the source. Rule as the data show it: active = growth inhibition above about 70%; inactive = the rest.
Test: NCI Yeast Anticancer Drug Screen. Data for the sgs1 strain (AID 173);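 also: 0% = growth of vehicle-only control cultures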
Conditions: S. cerevisiae sgs1 mutant, stronger effect = higher value
Procedure: Growth inhibition of yeast strains with defined genetic alterations is measured as a screen for potential anti-cancer activity. Selected strains with alterations in DNA damage repair or cell cycle control were exposed to compounds and growth inhibition was measured relative to vehicle treated controls. The strain used in this assay is sgs1

Measured: growth inhibition

Cc1nc(-[n+]2nc(-c3ccncc3)nn2-c2ccccc2)sc1C
active: at 100.0 µM 77%
inactive: at 1.2 µM -2% | at 3.7 µM 7% | at 11.0 µM 45% | at 33.0 µM 69%

CSC(=S)Nc1cc(C)ccn1
inactive: at 1.2 µM -11% | at 3.7 µM -3% | at 11.0 µM 46% | at 33.0 µM 52%
active: at 100.0 µM 93%

O=Cc1cccc2ccc3ccccc3c12
inactive: at 1.2 µM -1% | at 3.7 µM -2% | at 11.0 µM 4% | at 33.0 µM 57%
active: at 100.0 µM 99%

O=C(COC(=O)c1cc(O)c(O)c(O)c1)c1ccc(-c2ccccc2)cc1
active: at 100.0 µM 97%
inactive: at 1.2 µM -1% | at 3.7 µM 1% | at 11.0 µM 11% | at 33.0 µM 63%

CC(=O)OCc1ccc(O)c(C=O)c1
inactive: at 1.2 µM -11% | at 3.7 µM -5% | at 11.0 µM 10% | at 33.0 µM 34% | at 100.0 µM 63%

O=C(N=Nc1ccccc1Cl)NNc1ccccc1Cl
inactive: at 1.2 µM 9% | at 3.7 µM 5% | at 11.0 µM 9% | at 33.0 µM 21% | at 100.0 µM 19%

COC(=O)CCNc1c2ccccc2nc2cccc([N+](=O)[O-])c12
active: at 1.2 µM 97% | at 3.7 µM 96% | at 11.0 µM 98% | at 33.0 µM 98% | at 100.0 µM 98%

[N-]=N[N+]#I1OC(C(F)(F)F)(C(F)(F)F)c2ccccc21
inactive: at 1.2 µM 41%
active: at 3.7 µM 89% | at 11.0 µM 98% | at 33.0 µM 99% | at 100.0 µM 99%

Reference: PubChem BioAssay (NCI)
